From PubChem
Shown are actives, neighbours in structure and some others; about 8.3% of the full set was active somewhere.
HCMV antiviral: inhibitors of human cytomegalovirus. AID 1259415. HFF cells, HCMV-luciferase reporter, 72 h; active compounds read low. actives 4.5% (n = 410,000). activity change, negative = inhibition, % at 57.5 µM; in the data active means activity change below about -60%; inconclusive means no clear call, values can overlap the other calls; inactive means above about -39%
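After 16 h attachment at 37C, HFF cells received test compound and HCMV-luciferase (1 PFU/cell); reporter luminescence read 72 h later, data normalized against buffer-only and known inhibitor Salinomycin.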
HCV inhibitor: blocks hepatitis C virus | actives 3.4% (n = 340,000) | Huh7.5.1 HCVcc-Cre infection, luciferase reporter, 44 h | Potency, µM (highest dose often 41.8 µM), inactives show at the top dose activity change, negative = inhibition, most hits filed as inhibitors | AID 651820; further: potency means the concentration at half of the fitted maximal effect
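Seed cells (1,000/well) for 4 h; treat with compound and infect with HCVcc-Cre, moi about 0.5. Incubate 44 h, then detect luciferase activity.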
LASV entry inh: blocks Lassa virus binding to or entry into cells; Lassa virus pseudotype entry inhibition, cell reporter; Potency, µM (titrated, usually from 37.9 µM), inactives show top-dose activity change, negative = inhibition, usual class: inhibitors; actives 1.2% (n = 300,000); calls by dose curve; tested in HEK293 cells; further: potency means the concentration at half of the fitted maximal effect; nearly all actives have a fitted effect of over 50% in size
Giardia FBPA inh: inhibitors of Giardia lamblia fructose-1,6-bisphosphate aldolase; A8B2U2; Potency, µM (series often up to 59.6 µM), for the others: at the top dose activity, negative = inhibition, usual class: inhibitors; purified Giardia FBPA; actives 0.71% (n = 290,000); further: potency means the concentration at half of the fitted maximal effect; nearly all actives have a fitted effect of over 55% in size
Target sequence (A8B2U2 whole entry, looked up): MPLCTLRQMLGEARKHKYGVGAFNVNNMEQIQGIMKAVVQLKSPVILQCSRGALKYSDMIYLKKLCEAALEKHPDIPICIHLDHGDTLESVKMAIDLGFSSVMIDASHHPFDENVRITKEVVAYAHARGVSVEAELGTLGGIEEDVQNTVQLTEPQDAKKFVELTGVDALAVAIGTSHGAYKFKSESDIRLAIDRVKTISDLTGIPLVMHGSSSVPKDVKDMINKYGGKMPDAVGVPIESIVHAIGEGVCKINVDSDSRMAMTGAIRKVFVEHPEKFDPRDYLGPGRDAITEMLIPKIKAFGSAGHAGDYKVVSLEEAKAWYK
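Giardia FBPA (40 nM reagent) was preincubated 10 min at RT with compound (up to 57.5 uM final), then substrate plus GAPDH/TPI/NAD/arsenate coupling system with diaphorase/resazurin was added; resorufin fluorescence (525/598 nm) was read after 20 min.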
FMDV inh: blocks foot and mouth disease virus; FMDV antiviral cell-based qHTS; actives 1.2% (n = 410,000); Potency, µM (titrated, usually from 57.9 µM), without a hit: at the top dose activity change, negative = inhibition, usual class: inhibitors; AID 1159524; calls by dose curve; tested in HEK293T cells; further: read-out not given here; potency means the concentration at half of the fitted maximal effect; nearly all actives have a fitted effect of over 45% in size
MARV entry inh: blocks Marburg virus binding to or entry into cells. Marburg virus pseudotyped entry inhibition, cell reporter. Potency, µM (top dose mostly 37.8 µM), for inactives: top-dose activity change, negative = inhibition, actives largely listed as inhibitors. actives 1.8% (n = 300,000); calls by dose curve; tested in HEK293 cells; further: potency means the concentration at half of the fitted maximal effect
Starred values were filed as active, the others as inactive; ? = inconclusive; · = no result given; + = active, no number; [ ] = dose if it differs, or a comment. Unless noted, the call rests on the fitted dose curve; in most records, active means well fitted curve in the direction sought with a large enough effect; inconclusive means small, poorly fitted or top-dose-only effect, or another doubt; inactive means no such curve, though single readings can be large; an effect the other way counts as inactive or inconclusive. On the % scale 0 is the no-effect control and ±100 the full control effect.

SMILES	HCMV antiviral	HCV inhibitor	LASV entry inh	Giardia FBPA inh	FMDV inh	MARV entry inh
Cc1cc(N2CCCCC2)nc2ccc(NC(=O)c3cccc(Cl)c3)cc12	-61.5*	·	3.9%[46.1 µM]	·	-3.5%	·
COCOc1c2c(c(OCOC)c3c(OCOC)cccc13)C(=NNS(=O)(=O)c1ccc(C)cc1)C1=C2CCCC1	·	·	·	·	·	-17.4%[14.2 µM]
CCCOc1ccc(Oc2nc(NCC(C)C)nc(N3CCOCC3)n2)nn1	141.6	·	7.5%[46.1 µM]	·	-1.3%	-0.5%[46.1 µM]
O=C(Cc1csc(Nc2nc(=S)[nH]c3ccccc23)n1)NCc1cccc(Cl)c1	8.6	?	-29.2%	0.2%	4.9%	?
CCC(CC)C(=O)N1CCc2cc(OC)c(OC)cc2C1COc1ccc(C(=O)OC)cc1 (stereo not drawn)	3.4	·	-5.7%[46.1 µM]	·	?	·
COc1cccc(NC(=O)CSC2=C(C#N)[C@H](c3ccco3)C3=C(CCCC3=O)N2)c1	·	·	·	·	·	-7.1%
[O-]/C(=C(\C(=S)Nc1ccc(SC(F)F)cc1)[n+]1ccccc1)c1ccc(Cl)cc1Cl	-63.0*	12.6µM*	?	-11.6%	-8.4%	?
Cc1ccc(Cn2ccnc2SCC(=O)Nc2ccccc2C(F)(F)F)cc1	?	·	10.7%[46.1 µM]	·	9.2%	·
O=C(Cc1cccs1)Nc1cccc(-c2nc3cc4ccccc4cc3[nH]2)c1	-87.7*	11.2µM*	?	-14.5%	-5.2%	?
Cc1nnc(SCC(=O)Nc2ccc(Br)cc2)[nH]c1=O	-22.8	·	30.1%[46.1 µM]	·	-2.9%	?
Cc1ccc(CCNS(=O)(=O)c2c(C)nc3sc(C)c(C)n3c2=O)cc1	2.4	·	27.0%[46.1 µM]	·	-11.6%	·
CCOC(=O)C1CCN(c2nc(N)c3c(N)nc(SCC(=O)O)cc3c2C#N)CC1	-13.5	-29.1%	·	7.06µM*	-2.4%	·
Cc1ccc(CNC(=O)c2ccc3c(c2)N(Cc2cccc(C)c2)C(=O)CS3)cc1	-12.6	·	?	·	0.0%	-23.6%[46.1 µM]
COc1ccc(N(Cc2cc(=O)[nH]c3ccccc23)C(=O)CCl)cc1	-101.2*	?	?	-7.6%	20µM*	?
O=C(Cc1ccc(S(=O)(=O)N2CCOCC2)s1)Nc1nc2c(s1)CCCC2	71.4	?	-0.2%	15.8µM*	-19.6%	9.1%
Cc1cc(/C=N/NC(N)=S)c(C)n1-c1cccc(Cl)c1	-64.7*	-21.9%	?	-8.3%	-10.5%	?
O=c1c2ccccc2nc(/C=C\c2cccc(Br)c2)n1-c1ccc(O)cc1	-92.0*	·	?	·	-5.3%	·
COc1ccc(C(=O)C/C(=C\C(=O)c2ccc(C)cc2)c2ccccc2)cc1	-97.9*	11.2µM*	?	4.8%	-15.4%	?
O=C(O)CN1C(=O)/C(=C\c2cccc(OCc3ccccc3F)c2)SC1=S	-75.6*	-6.7%	7.5%	9.5%	20.8%	27.4%[46.1 µM]
O=C(CN(CC1CCCO1)C(=O)CNS(=O)(=O)c1ccccc1)NCc1ccco1 (stereo not drawn)	-20.7	0.9%	1.6%	12.5%	2.8%	17.3%[46.1 µM]
C=CCN1c2ccccc2[C@]23C[C@@H](C(=O)OC)N(S(=O)(=O)CCCC)C2=NC(C(=O)OC)=C(C(=O)OC)[C@H]13	·	·	·	3.6%[12.9 µM]	·	·
Cc1ccc(C(C)NC(=S)NC2CCCCC2)cc1C (stereo not drawn)	-75.2*	·	·	-0.7%	·	·
CCOc1ccc(Br)cc1CNCCN1CCOCC1	8.1	21.3%	1.4%	1.5%	-20.2%	?
COc1cccc(Cn2c(CNC(=O)Cc3cccc(C)c3)nc3cccnc32)c1	?	·	-17.7%[46.1 µM]	·	1.1%	·
CSc1ncccc1C(=O)N1CCN(S(=O)(=O)c2ccc3ccccc3c2)CC1	-83.0*	?	·	·	0.0%	·
CC(C)CC(=O)NC(Nc1ccccc1F)C(Cl)(Cl)Cl (stereo not drawn)	-28.8	19.1%	4.4%	2.4%	-7.5%	-24.6%
Clc1ccc(-c2cn3nc4c(nc3n2)CCCC4)cc1	?	-0.4%	0.708µM*	?	11.2µM*	?
